PubChem BioAssay (NCATS)
Records with an inconclusive call do not appear. Calls of active or inactive are those of the source. Calls follow the shape of the dose curve; as a rule, active = well fitted inhibition curve with a large enough effect; inconclusive = small, poorly fitted or top-dose-only effect, or effect the other way; inactive = flat fitted curve, though single readings scatter.

molecular target: ATPase family AAA domain-containing protein 5 (Homo sapiens) (UniProt Q96QE3); experiment: Validation screen for small molecules that inhibit ELG1-dependent DNA repair in human embryonic kidney (HEK293T) cells expressing luciferase-tagged ELG1 (AID 493107); conditions: HEK293T ELG1-luciferase level, luminescence, 5-fluorouridine co-treatment, 16 h; series mostly up to 46.1 µM; activity change, negative = decrease: at the top concentration; also: nearly all actives have a fitted effect of over 70% in size;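 as to activity change, negative = decrease: inhibitors lower the ELG1-luciferase luminescence signal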
Sequence (Q96QE3 whole entry, looked up, the tested form may be a part): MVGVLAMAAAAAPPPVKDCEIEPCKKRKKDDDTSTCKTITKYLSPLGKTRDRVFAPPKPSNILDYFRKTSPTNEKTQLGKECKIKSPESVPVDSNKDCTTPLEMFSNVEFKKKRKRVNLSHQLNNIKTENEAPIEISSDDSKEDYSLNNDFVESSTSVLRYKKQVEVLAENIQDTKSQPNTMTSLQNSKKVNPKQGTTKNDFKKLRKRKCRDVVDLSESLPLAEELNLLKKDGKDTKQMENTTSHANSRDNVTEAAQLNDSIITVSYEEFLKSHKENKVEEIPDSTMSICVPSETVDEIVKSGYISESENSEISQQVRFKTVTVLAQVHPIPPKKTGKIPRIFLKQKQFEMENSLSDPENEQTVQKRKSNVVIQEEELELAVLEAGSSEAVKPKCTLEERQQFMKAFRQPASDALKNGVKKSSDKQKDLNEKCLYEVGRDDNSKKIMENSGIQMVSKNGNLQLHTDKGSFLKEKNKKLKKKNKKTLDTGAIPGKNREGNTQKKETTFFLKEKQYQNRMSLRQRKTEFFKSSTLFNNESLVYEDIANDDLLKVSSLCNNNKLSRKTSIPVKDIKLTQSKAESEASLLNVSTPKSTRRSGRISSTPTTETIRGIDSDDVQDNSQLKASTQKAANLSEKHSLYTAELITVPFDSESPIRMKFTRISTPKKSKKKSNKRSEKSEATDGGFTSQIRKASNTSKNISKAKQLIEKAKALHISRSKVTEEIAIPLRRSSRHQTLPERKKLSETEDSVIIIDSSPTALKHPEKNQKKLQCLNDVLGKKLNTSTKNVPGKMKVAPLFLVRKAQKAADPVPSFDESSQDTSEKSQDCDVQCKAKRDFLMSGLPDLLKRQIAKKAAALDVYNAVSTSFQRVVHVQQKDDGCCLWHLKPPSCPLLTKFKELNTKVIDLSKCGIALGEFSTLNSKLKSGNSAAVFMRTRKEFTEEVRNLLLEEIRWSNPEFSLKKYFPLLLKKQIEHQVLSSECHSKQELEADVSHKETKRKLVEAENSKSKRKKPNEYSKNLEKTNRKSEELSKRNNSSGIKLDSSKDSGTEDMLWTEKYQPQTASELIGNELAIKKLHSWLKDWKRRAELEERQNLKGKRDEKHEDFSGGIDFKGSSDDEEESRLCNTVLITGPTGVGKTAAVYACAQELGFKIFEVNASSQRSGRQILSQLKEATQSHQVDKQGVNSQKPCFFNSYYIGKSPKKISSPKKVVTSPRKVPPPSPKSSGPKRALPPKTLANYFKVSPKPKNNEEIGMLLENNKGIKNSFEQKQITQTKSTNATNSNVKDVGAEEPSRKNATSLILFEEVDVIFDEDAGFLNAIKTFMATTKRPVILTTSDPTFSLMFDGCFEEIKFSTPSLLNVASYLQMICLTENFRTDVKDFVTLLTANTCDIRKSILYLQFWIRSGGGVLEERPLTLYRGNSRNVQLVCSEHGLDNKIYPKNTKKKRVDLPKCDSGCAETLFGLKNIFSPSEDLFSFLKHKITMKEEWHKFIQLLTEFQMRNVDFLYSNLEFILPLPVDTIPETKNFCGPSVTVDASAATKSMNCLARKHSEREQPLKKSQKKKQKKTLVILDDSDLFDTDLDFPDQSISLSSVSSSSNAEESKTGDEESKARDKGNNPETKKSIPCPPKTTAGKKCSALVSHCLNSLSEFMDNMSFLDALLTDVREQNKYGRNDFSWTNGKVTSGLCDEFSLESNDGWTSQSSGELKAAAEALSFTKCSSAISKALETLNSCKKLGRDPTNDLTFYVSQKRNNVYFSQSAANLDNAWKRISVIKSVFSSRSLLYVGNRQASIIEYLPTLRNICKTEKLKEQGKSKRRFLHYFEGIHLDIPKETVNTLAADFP
Description: NIH Molecular Libraries Probe Production Network [MLPCN]
NIH Chemical Genomics Center [NCGC]
Assay Provider: Kyungjae Myung, NHGRI, NIH
Keywords: MLPCN, qHTS, NCGC, genotoxicity, cancer
Cancer cells divide rapidly compared to normal cells in the body. During cell division, cancer cells need to duplicate their genome by DNA replication. The failure of genome duplication leads to cancer cells' death. Therefore, inhibitors of DNA replication could specifically kill cancer cells. Based on this concept, many chemotherapeutic agents were developed and have been used to treat cancer patients. However, there are a limited number of agents available in the clinical setting, and some of those that do exist have low efficacy and severe side effects. Therefore, if we can find the compounds that effectively block DNA replication either by directly damaging DNA or by inhibiting other cellular mechanisms, the options for cancer treatment will be broadened. With this in mind, we developed a quantitative high-throughput ELG1-luciferase reporter gene assay. Small molecules that specifically block ELG1 function in response to DNA damage can be identified by monitoring the suppression of luciferase activity. Since ELG1 defines a pathway for repairing DNA damage, agents blocking ELG1 function can be used to sensitize cancer cells to chemotherapeutic agents whose mechanism of action involves the induction of DNA damage.
For genotoxicity screening, 2,000 cells in 4 uL/well were dispensed into white, solid-bottom 1536-well plates using a solenoid-based dispenser. Following transfer of 1 uL 5-Fluorouridine and 23 nL compound or DMSO vehicle by a pin tool, the plates were incubated 16 hr at 37 °C and 5% CO2. 5 ul ONE-Glo (Promega) was then added to each plate and following a 30 min incubation at room temperature, luciferase activity was quantified on a ViewLux CCD-based plate reader.
% is scaled to controls: 0 for no effect and ±100 for the full control effect; potency is read from the fitted curve at half-maximal effect.

SMILES | activity change, negative = decrease | Potency
NC(N)=NCCCCN=C(N)N | 24.5% (inactive) | 
Brc1ccc([C@H]2CN3CCSC3=N2)cc1 | 17.2% (inactive) | 
CCN(CC)CCNC(=O)c1ccc(NS(C)(=O)=O)cc1 | -7.71% (inactive) | 
O=C1NC(c2cccc([N+](=O)[O-])c2)=CCN1c1ccccc1O | -7.29% (inactive) | 
COc1cccc2c1[C@@H]1CN(CCCCn3c(=O)[nH]c4c(sc5ncc(-c6ccccc6)nc54)c3=O)C[C@@H]1CO2 |  | 23.1 µM (active)
Cn1cnc2c(NCc3ccccc3)nc(NCCO)nc21 | 4.38% (inactive) | 
COc1ccccc1N1CCN(CCN2C(=O)CC3(CCCC3)CC2=O)CC1 | 2% (inactive) | 
N[C@@H](Cn1ccc(=O)c(O)c1)C(=O)O | -1.68% (inactive) | 
Clc1ccc2c(c1)N=C(N1CCNCC1)c1ccccc1N2 | -13.2% (inactive) | 
COC(=O)C1=CO[C@@H](O)[C@@H]2C(CO)=CC[C@H]12 | -31.1% (inactive) | 
C[N+](C)(C)CCO | -0.193% (inactive) | 
